DT40 TDP1 CPT = growth inhibition of DT40 Tdp1-/-;hTDP1 cells with camptothecin (screen for TDP1 inhibitors); chicken DT40 Tdp1-/-;hTDP1 cells + 20 nM CPT, ATP luminescence, 48 h; Potency, µM (top dose mostly 46.2 µM), for the others: top-dose activity change, negative = growth inhibition, hits mostly inhibitors; 12% of 420,000 active; further: potency means the concentration at half of the fitted maximal effect; nearly all actives have a fitted effect of over 55% in size
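Cell growth measured by CellTiter-Glo luminescence after a minimum 48 h, 37 C compound exposure with 20 nM CPT in Tdp1-knockout DT40 cells stably expressing hTDP1, seeded 400/well; qHTS titration format.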
IL1B secr inh = blocks inflammasome-driven IL-1 beta release | THP-1 LPS/ATP IL-1B secretion, AlphaLISA, 16 h; hits give low values | activity change, % at 57.5 µM | 4.7% of 360,000 active; in the data active means activity change below about -50%; inconclusive means mostly about -30% to -49%
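THP-1 cells pretreated 1 hr with compounds (up to 57.5 uM final), then stimulated with LPS (250 ng/mL final) plus ATP (1.25 mM final); secreted IL-1B measured by AlphaLISA after 16 hr, decreased signal indicating inhibition.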
HT1080 IDH1KD tx = toxicity to HT-1080 IDH1 knockdown cells (counter line); HT-1080 IDH1 knockdown viability, ATP luminescence, 48 h; Potency, µM (highest dose often 46.1 µM), for inactives: top-dose activity, negative = toxicity, hits mostly cytotoxic; 2% of 360,000 active; AID 686971;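 further: potency means the concentration at half of the fitted maximal effect; 0% = DMSO wells and -100% = cell-free medium wells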
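Luminescent ATP read-out (CellTiter-Glo, 10 min at room temperature) after 48 h compound exposure at 37 °C gave viability of IDH1-knockdown HT-1080 cells. Activity was normalised to DMSO and cell-free wells, then fitted as concentration-response curves.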
uPA surface inh = cell surface uPA generation inhibition; cell surface uPA generation assay, qHTS; Potency, µM (top dose mostly 38.3 µM), for the others: top-dose activity change, negative = inhibition, usual class: inhibitors; 0.31% of 330,000 active; active means well fitted inhibition curve with a large enough effect; inconclusive means small, poorly fitted or top-dose-only effect; inactive means no such curve, though single readings can be large or run the other way; tested in mouse RAW 264.7 cells; further: potency means the concentration at half of the fitted maximal effect; nearly all actives have a fitted effect of over 55% in size
HT1080-NT tox = kills 2HG-producing HT-1080-NT fibrosarcoma cells. HT-1080-NT fibrosarcoma viability, CellTiter-Glo ATP luminescence, 48 h. Potency, µM (titrated, usually from 46.1 µM), for the others: at the highest dose activity, negative = less viability, hits mostly cytotoxic. 1.6% of 360,000 active. AID 686970;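 further: NT is the 2HG producing partner of a matched IDH1 knockdown line; potency means the concentration at half of the fitted maximal effect; 0% = DMSO-treated cells and -100% = media-only wells without cells; nearly all actives have a fitted effect of over 55% in size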
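Toxicity toward the 2HG-producing NT line was scored as %Activity, normalised to DMSO and no-cell wells, from CellTiter-Glo luminescence after 48 hours' treatment.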
DT40 TDP1 no CPT = qHTS for Inhibitors of human tyrosyl-DNA phosphodiesterase 1 (TDP1): qHTS in cells in absence of CPT. DT40 Tdp1-/- hTDP1 cells, no CPT, ATP luminescence, 48 h. Potency, µM (doses to about 46.2 µM), without a hit: at the highest dose activity change, negative = growth inhibition, actives largely listed as inhibitors. 15% of 420,000 active; further: potency means the concentration at half of the fitted maximal effect; nearly all actives have a fitted effect of over 55% in size
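A cellular qHTS used chicken DT40 cells lacking endogenous Tdp1 but carrying stably transfected human TDP1. Compounds were applied without camptothecin, and cell growth kinetics were judged by ATP-dependent luminescence after ≥48 hr.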
* hit, by the source's call; i = inactive; ? = inconclusive; · = no result shown; [ ] = dose if it differs, or a comment. In the library only some 19% were active in any assay of this set; here they are far more common. Unless noted, the call rests on the fitted dose curve; in most records, active means well fitted curve in the direction sought with a large enough effect; inconclusive means small, poorly fitted or top-dose-only effect, or another doubt; inactive means no such curve, though single readings can be large; an effect the other way counts as inactive or inconclusive. Unless noted, on the % scale 0 is the no-effect control and ±100 the full control effect.

SMILES	DT40 TDP1 CPT	IL1B secr inh	HT1080 IDH1KD tx	uPA surface inh	HT1080-NT tox	DT40 TDP1 no CPT
COc1ccc2nc(/N=C/c3c(C)[nH]n(-c4ccc(C)cc4)c3=O)sc2c1	13µM*	16	?	-4%	?	?
Cc1ccccc1-c1cncnc1Nc1ccccc1	3%	·	·	·	·	1%
Cc1nc(-c2cccc(S(=O)(=O)N3CC(C)OC(C)C3)c2)cs1 (configuration not stated)	?	5	-4%	-1%	-5%	-21%
FC(F)(F)c1ccccc1Cc1c(C2CCCCC2)nc2c3ccccc3ccn12	?	-27	?	·	-25%	?
CCC(C)c1ccccc1OCCCCN1CCCC1 (configuration not stated)	?	-6	-3%	6%	1%	?
Cc1cc(C)nc(-n2nc(C)cc2NC(=O)CNC(C)c2ccccc2)n1 (configuration not stated)	?	10	5%	-1%	9%	21µM*
O=C(O)CSCC(=O)Nc1ccc(Br)c(C(F)(F)F)c1	-2%	·	14%	2%	9%	-18%
O=C(Nc1ccccc1Cl)c1ccccc1	2%	-1	4%	7%	27%	-1%
COc1ccc(C2=Nc3ccccc3N(C(=O)Cc3cc(OC)cc(OC)c3)C2C(=O)NC(C)(C)C)cc1 (configuration not stated)	18µM*	-17	0%	·	-5%	-85%
CC(C)CCn1c(CN2CC(C)OC(C)C2)nc2c1c(=O)n(C)c(=O)n2C (configuration not stated)	-2%	2	4%	0%	15%	-1%
Cc1ccc(OCCCn2c(C3CC(=O)N(c4cccc(Cl)c4)C3)nc3ccccc32)c(C)c1 (configuration not stated)	-100%	·	·	·	·	9.2µM*
COc1ccc(-c2cnc3c(NC=O)cc(-c4ccoc4)cn23)cc1OC	5.2µM*	-23	?	·	?	2.9µM*
CC(NCCC1(Cc2ccccc2Cl)CCOC(C)(C)C1)c1cccs1 (configuration not stated)	23µM*	-54*	?	-3%	-18%	21µM*
COc1cccc2sc3cc(C#CC4(O)CCCCC4)ccc3c(=O)c12	7.3µM*	?	?	?	?	?
CCOC(=O)C1(CCOc2ccccc2)CCN(Cc2ccc(O)c(OCC)c2)CC1	-41%	-89*	?	-9%	?	?
COc1ccc(N(C)S(=O)(=O)c2cccc(C(=O)Nc3nc4ccccc4[nH]3)c2)cc1	23µM*	?	?	-9%	-22%	?
CC1(C)CC(=O)c2cc(C(=O)Nc3cccc4ccccc34)c(=O)[nH]c2C1	?	·	·	·	·	16µM*
CCc1cccc(CC)c1NC(=O)COC(=O)CC1c2ccccc2CCN1S(=O)(=O)c1ccc(F)cc1 (configuration not stated)	?	i	8%	5%	0%	23µM*
COCc1nnc(NC(=O)c2ccc(S(=O)(=O)N3CCCc4ccccc43)cc2)o1	23µM*	105	21µM*	-15%	15µM*	?
OC1(c2ccc(OC(F)F)cc2)CSC(=Nc2cccnc2)N1C1CC1 (configuration not stated)	21µM*	?	?	-8%	-12%	16µM*
CCCN(CCC)CCCNC(=O)Cn1cnc2onc(-c3ccc(F)cc3)c2c1=O	-14%	·	·	·	·	-25%
c1ccc(NN(Cc2ccncc2)c2ccccc2)cc1	-24%	1	0%	·	-1%	?
CC(C)C1Cc2ccccc2-c2[nH]c(=S)[nH]c(=O)c21 (configuration not stated)	0%	·	3%	-2%	2%	6%
Cc1nc(N2CCN(Cc3ccc(Cl)cc3)CC2)c2oc3ccccc3c2n1	23µM*	-63*	?	4%	-24%	16µM*
CC(C)(C)c1cc2ncnc(N3CCCCC3)c2s1	13µM*	-5	-6%	-2%	-13%	29µM*
SMILES	DT40 TDP1 CPT	IL1B secr inh	HT1080 IDH1KD tx	uPA surface inh	HT1080-NT tox	DT40 TDP1 no CPT
COc1ccc([C@@H]2CC(=O)[C@@H]3CN(S(=O)(=O)c4ccc(C)cc4)[C@H](c4ccccc4)C[C@@H]3N2S(=O)(=O)c2ccccc2)cc1	-16%	12	11%	·	13%	-7%
CC(OC(=O)c1cc(=O)[nH]c2ccccc12)C(=O)NCc1ccccc1 (configuration not stated)	2%	5	2%	-3%	2%	-9%
CCCCNC(=O)c1[nH]c(=O)cnc1-c1ccccc1	-10%	20	14%	·	?	5%
COc1ccc(-c2cccc(NS(=O)(=O)c3cc([N+](=O)[O-])c(C)c([N+](=O)[O-])c3)c2)nn1	?	17	-12%	-5%	-3%	-28%
CCC(=O)N(Cc1ccc(S(N)(=O)=O)cc1)C1CC(=O)N(c2ccccc2)C1=O (configuration not stated)	9%	4	8%	1%	3%	0%
Cc1ccc(-c2cc(-c3coc4ccc(Cl)cc4c3=O)c3c(n2)-c2ccccc2OC3)cc1	6%	·	·	·	·	0%
Cc1ccc2nc(NCCCO)nc(-c3ccccc3)c2c1	13µM*	-4	?	-7%	?	12µM*
Cc1cc(C)c(CN2CCC(n3nccc3NC(=O)c3ccccc3Cl)CC2)cc1C	15µM*	i	?	-7%	?	?
COc1ccccc1-n1c(C)nnc1SCC(=O)NCc1ccccc1	2%	21	10%	1%	14%	-8%
O=C(c1cnn(-c2nccc(-c3ccccc3F)n2)c1C1CC1)N1CCCCC1c1cccnc1 (configuration not stated)	4%[9.04 µM]	·	·	·	·	21µM*
CC(C)C(NS(=O)(=O)c1ccc2c(c1)oc(=O)n2C)C(=O)NCCc1ccc(Cl)cc1 (configuration not stated)	-6%	·	·	·	·	-15%
O=C(COC(=O)/C=C/c1ccc(F)cc1)NC1CCCCCC1	12%	-15	15%	2%	1%	8%
Cc1ccc(-c2onc(C)c2C)cc1S(=O)(=O)N1CCOc2ccccc21	18µM*	?	?	-19%	?	21µM*
Cc1ccc(NC(=O)c2cc(-c3cccs3)nc3ccccc23)c(C)c1	-28%	·	·	·	·	?
COc1ccc(CN2CCc3c([nH]c4ccccc34)C2)cc1Br	-21%	-19	-18%	13%	-15%	?

Bioassay records: PubChem BioAssay, National Center for Advancing Translational Sciences (NCATS)
